One test has as its system Mel-DCC-11. The test can be described thus: cell viability relative to DMSO control (fraction of DMSO control); higher = less cytotoxic, active = 0.5 or less. As to conditions: 1 µM; 120 h. The essentials:
(§1)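 Luminescence from ATPlite 1step was read after 120 h in 384-well plates carrying 315 approved anti-cancer drugs (TargetMol), acoustically pre-spotted to give 1 µM in duplicate. Cells were seeded in 40 µl per well: 2500/well NHEM-hTERT immortalized melanocytes and 1500/well patient-derived Mel-DCC-11 and Mel-DCC-11-R, its resistant subline, which was assayed alone and with 8 µM of its selecting drug. Viability was normalised to vehicle-treated controls and averaged across duplicate wells.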

The test system of a further test is NHEM-hTERT. The description is as above. As to conditions: 1 µM; 120 h. In short, it runs like this:
as §1

The subject of the next test is Mel-DCC-11-R. Kind of test: cell viability relative to DMSO control (fraction of DMSO control); higher = less cytotoxic, active = 0.8 or less. As to conditions: 1 µM, 120 h. In short, it runs like this:
as §1

A number with no mark means an inactive call.

As for `CC[C@@H](CO)NCCN[C@@H](CC)CO.Cl.Cl` [Ethambutol dihydrochloride], the cell viability with Mel-DCC-11 was 0.966; in the test on NHEM-hTERT, 1.2.
On the same counts, the results for `CC(C)Cn1cnc2c(N)nc3ccccc3c21` [Imiquimod] are 0.985 and 1.31.
For `CC(O)(P(=O)(O)O)P(=O)(O)O` [Etidronate], the cell viability is 0.821 in the test with Mel-DCC-11 and 1.15 in the test with NHEM-hTERT.
Regarding `Nc1[nH]c(=O)ncc1F` [Fluorocytosine], the cell viability with Mel-DCC-11 is 1.16; with NHEM-hTERT, 1.04.
Take `CC[C@@H]1C(=O)N(C)c2cnc(Nc3ccc(C(=O)N[C@H]4CC[C@H](N5CCN(CC6CC6)CC5)CC4)cc3OC)nc2N1C(C)C` [Volasertib]: the cell viability in the test on Mel-DCC-11 was 0.752; in the test on NHEM-hTERT, 0.872.
On the same counts, the results for `C/C(=C\c1csc(C)n1)[C@@H]1C[C@@H]2O[C@]2(C)CCC[C@H](C)[C@H](O)[C@@H](C)C(=O)C(C)(C)[C@@H](O)CC(=O)N1` [Ixabepilone] are 0.316 (active) and 0.595.
On the same counts, the results for `O=c1[nH]c(=O)n(C2CCCO2)cc1F` (stereo not drawn) [Tegafur] are 0.785 and 0.922.
With `C.CCN(CC)CCCC(C)Nc1ccnc2cc(Cl)ccc12.O=P(O)(O)O.O=P(O)(O)O` (stereo not drawn) [Chloroquine diphosphate], the results for the cell viability with Mel-DCC-11 and in the test on NHEM-hTERT were 1.06 and 1.27, respectively.
As for `COc1c2occc2cc2ccc(=O)oc12` [8-Methoxypsoralen], the cell viability in the test with Mel-DCC-11 was 0.799; in the test on NHEM-hTERT, 1.09; with Mel-DCC-11-R (vemurafenib co-treatment 0 µM), 1.05; in the test with Mel-DCC-11-R (vemurafenib co-treatment 8 µM), 1.19.
For the compound `O=c1[nH]c(=O)n([C@H]2C[C@H](O)[C@@H](CO)O2)cc1F` [Floxuridine], the cell viability is 1.34 in the test with Mel-DCC-11, 1.11 with NHEM-hTERT, 1.24 with Mel-DCC-11-R (vemurafenib co-treatment 0 µM) and 1.07 in the test with Mel-DCC-11-R (vemurafenib co-treatment 8 µM).
Regarding `COC(=O)Nc1nc2ccc(C(=O)c3cccs3)cc2[nH]1` [Nocodazole], the cell viability with Mel-DCC-11 is 0.998; in the test with NHEM-hTERT, 0.63; in the test on Mel-DCC-11-R (vemurafenib co-treatment 0 µM), 0.823; in the test with Mel-DCC-11-R (vemurafenib co-treatment 8 µM), 0.518 (active).
As to `CC(C)(CO)c1cc2cc(NC(=O)C3(c4ccc5c(c4)OC(F)(F)O5)CC3)c(F)cc2n1C[C@@H](O)CO`, the cell viability in the test on Mel-DCC-11 was 1.01; in the test on NHEM-hTERT, 1.06; in the test on Mel-DCC-11-R (vemurafenib co-treatment 0 µM), 1.18; in the test with Mel-DCC-11-R (vemurafenib co-treatment 8 µM), 1.07.
On the same counts, the results for `NCCNc1ccc(NCCN)c2c1C(=O)c1ccncc1C2=O.O=C(O)/C=C\C(=O)O.O=C(O)/C=C\C(=O)O` [Pixantrone dimaleate] are 1.42, 0.889, 1.62 and 0.868.
In the case of `CS(=O)(=O)O.Cc1ccc(NC(=O)c2ccc(CN3CCN(C)CC3)cc2)cc1Nc1nccc(-c2cccnc2)n1` [Imatinib Mesylate], the cell viability is 1.15 in the test on Mel-DCC-11 and 0.965 in the test on NHEM-hTERT.
In the case of `COc1cc([C@H]2Oc3cc([C@H]4Oc5cc(O)cc(O)c5C(=O)[C@@H]4O)ccc3O[C@@H]2CO)ccc1O` [Silibinin], the cell viability is 0.939 in the test with Mel-DCC-11, 0.948 in the test on NHEM-hTERT, 0.799 (active) with Mel-DCC-11-R (vemurafenib co-treatment 0 µM) and 0.914 in the test on Mel-DCC-11-R (vemurafenib co-treatment 8 µM).
`CCCCCCCCCCCCCCCC(=O)OC/C=C(C)/C=C/C=C(C)/C=C/C1=C(C)CCCC1(C)C` [Retinol palmitate]: the cell viability in the test with Mel-DCC-11 was 0.752; in the test with NHEM-hTERT, 0.993.
On to `COc1ccc(C[C@H](N)C(=O)N[C@H]2[C@@H](O)[C@H](n3cnc4c(N(C)C)ncnc43)O[C@@H]2CO)cc1.Cl.Cl` [Puromycin dihydrochloride], for which the cell viability in the test on Mel-DCC-11 was 0.246 (active); with NHEM-hTERT it was 0.467 (active); with Mel-DCC-11-R (vemurafenib co-treatment 0 µM), 0.309 (active); with Mel-DCC-11-R (vemurafenib co-treatment 8 µM), 0.58 (active).
For the compound `CC(COc1ccccc1)N(CCCl)Cc1ccccc1.Cl` (stereo not drawn) [Phenoxybenzamine hydrochloride], the cell viability was 1.18 with Mel-DCC-11 and 1.13 with NHEM-hTERT.
Turning to `Nc1nc(Cl)nc2c1ncn2[C@@H]1O[C@H](CO)[C@@H](O)[C@@H]1F` [Clofarabine], the cell viability is 0.59 in the test with Mel-DCC-11, 0.53 with NHEM-hTERT, 0.91 in the test with Mel-DCC-11-R (vemurafenib co-treatment 0 µM) and 0.67 (active) with Mel-DCC-11-R (vemurafenib co-treatment 8 µM).
Take `COc1cc([C@@H]2c3cc4c(cc3[C@@H](O[C@@H]3O[C@@H]5CO[C@@H](C)O[C@H]5[C@H](O)[C@H]3O)C3COC(=O)C32)OCO4)cc(OC)c1O` (stereo partly drawn) [Etoposide]: the cell viability in the test on Mel-DCC-11 was 1.4; with NHEM-hTERT it was 0.798; with Mel-DCC-11-R (vemurafenib co-treatment 0 µM) it was 1.26; in the test on Mel-DCC-11-R (vemurafenib co-treatment 8 µM), 0.859.
